Hits are enriched below; roughly 3.2% of the tested compounds scored in any of these assays.
Yp Topo-I inh – Yersinia pestis topoisomerase I inhibitors, primary screen, biochemical, cleavage product accumulation, plate reader, single point; DNA topoisomerase I (Yersinia pestis CO92); Y. pestis Topo-I cleavage product accumulation; 360,000 compounds, 0.064% hits; activity, % at 10 µM; in the data active = activity above about 50%, passing the limit was not always enough
Mtb FBA inh – Mtb FBA enzyme inhibitors, primary screen, biochemical, fluorescence, strain H37Rv; Fructose-bisphosphate aldolase (Mycobacterium tuberculosis (strain ATCC 25618 / H37Rv)), …; purified M. tuberculosis FBA, fluorescence read-out; inhibition, % at 1 µM; 360,000 compounds, 2.3% hits; AID 588726, 2011; in the data active = inhibition above about 27%;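 also: 0% = vehicle and 100% = reference inhibitor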
Target sequence (P9WQA3 whole entry, looked up): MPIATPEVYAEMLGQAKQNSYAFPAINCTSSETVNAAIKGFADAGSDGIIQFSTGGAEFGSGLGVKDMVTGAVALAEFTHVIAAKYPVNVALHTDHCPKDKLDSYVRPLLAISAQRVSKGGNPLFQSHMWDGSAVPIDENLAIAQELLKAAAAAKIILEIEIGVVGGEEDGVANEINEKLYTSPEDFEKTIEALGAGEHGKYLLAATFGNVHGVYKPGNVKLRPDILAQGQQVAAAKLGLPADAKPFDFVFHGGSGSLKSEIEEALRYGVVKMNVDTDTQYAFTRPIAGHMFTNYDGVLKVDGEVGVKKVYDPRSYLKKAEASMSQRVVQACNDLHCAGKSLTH
TcdB GH inh – TcdB glycohydrolase inhibitors, primary screen, biochemical, single point, plate reader; AID 652162, 2013; Toxin B (Clostridioides difficile), P18177; 350,000 compounds, 0.24% hits; TcdB glycohydrolase enzymatic assay; inhibition, % at 9.99 µM
PrPC surface inh – inhibitors of human cell surface prion protein PrPC, primary screen, cell-based, TR-FRET. TR-FRET read-out. inhibition, % at 13.8 µM. 370,000 compounds, 0.43% hits; in the data active = inhibition above about 24%; also: 0% = median of the test wells and 100% = reference compound wells
GDH-TPI counter-1 – GDH-TPI coupling enzyme inhibitors, primary screen, artefact control for M. tuberculosis FBA inhibitor project, biochemical, absorbance, full deck; inhibition, % at 4.8 µM; 360,000 compounds, 1.2% hits; GDH-TPI coupled enzyme counterscreen, NADH absorbance; AID 588335, 2011; in the data active = inhibition above about 30%;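 also: 0% = DMSO wells and 100% = wells lacking the enzyme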
Mtb FBA inh conf – M. tuberculosis aldolase blockers, biochemical, fluorescence, strain H37Rv, confirmation | shares compounds with Mtb FBA inh | purified M. tuberculosis FBA, fluorescence read-out | inhibition, % at 1 µM | 5,600 compounds, 78% hits | AID 651616, 2012; in the data active = inhibition above about 27%;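 also: 0% = vehicle wells and 100% = reference inhibitor wells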
GDH-TPI counter-2 – GDH-TPI coupling enzyme inhibitors, artefact control for M. tuberculosis FBA inhibitor project, biochemical, fluorescence, high throughput. shares compounds with Mtb FBA inh. GDH-TPI coupled enzyme counterscreen. 5,600 compounds, 81% hits. inhibition, % at 1 µM
GDH-TPI DR – GDH-TPI coupling enzyme inhibitors, dose response, artefact control for M. tuberculosis FBA inhibitor project, biochemical, fluorescence, IC50 | IC50, µM | 170 compounds, 79% hits | GDH-TPI coupled enzyme assay, artifact counterscreen | shares compounds with Mtb FBA inh; call rule not given here
* = called active by the depositor; · = no result shown; + = active, no number; ! = a repeat was not active. Rule as the data show it, unless noted: active = inhibition above about 10%; inactive = the rest.

SMILES	Yp Topo-I inh	Mtb FBA inh	TcdB GH inh	PrPC surface inh	GDH-TPI counter-1	Mtb FBA inh conf	GDH-TPI counter-2	others
Cc1ccc(S(=O)(=O)N(C)C[C@@H]2OCCCC[C@H](C)Oc3ccc(NC(=O)Nc4ccc(C(F)(F)F)cc4)cc3C(=O)N([C@H](C)CO)C[C@@H]2C)cc1	·	·	0	·	·	·	·
CN(Cc1cnc2nc(N)nc(N)c2n1)c1ccc(C(=O)N[C@@H](CCC(=O)O)C(=O)O)cc1	-2	108*!	1	-14	15	119*	108*
CCN(CC)c1ccc(-c2c(C#N)c(N)nc(OC)c2C#N)cc1	-6	55*	1	10	18	34*	25*
CCOC(=O)CCc1c(C)c2ccc(OCC(=O)OC(C)C)cc2oc1=O	11	67*	·	3	13	54*	41*
CC(=O)C(C)Oc1ccc2c3c(c(=O)oc2c1)CCCC3 (configuration not stated)	-5	40*	·	4	6	+	146*
CCS(=O)(=O)c1nc(S(=O)(=O)c2ccc(C)cc2)c(NCCCN2CCCC2=O)s1	1	3	0	1	8	·	·
Cc1ccc(C)c(N(C(=O)c2snc(C(N)=O)c2N)C(C(=O)NCC2CCCO2)c2ccc(C)o2)c1 (configuration not stated)	11	37*	0	-6	2	54*	48*
CCC(C)n1c(C)nc2c(c1=O)c1nc3ccccc3nc1n2CCC1=CCCCC1 (configuration not stated)	6	32*	·	0	20	+	+
Cc1ccccc1S(=O)(=O)N1CC(=O)N2[C@@H](CO)[C@H](c3ccc(C#Cc4ccccc4)cc3)[C@@H]2C1	·	·	-8	·	·	·	·
COc1ccc(CN2C[C@H](C)[C@@H](OC)CN(C)C(=O)c3ccc(NC(C)=O)cc3OC[C@@H]2C)cc1	·	·	0	·	·	·	·
NCC[C@H]1CC[C@@H](NC(=O)Cc2ccncc2)[C@@H](CO)O1	·	·	0	·	·	·	·
Oc1ccc(C2CNCCc3c2cc(O)c(O)c3Cl)cc1 (configuration not stated)	-3	40*!	1	-1	-1	-2	-7
CC=Cc1ccc2n(c1=O)C[C@H]1[C@H](CO)[C@@H](C(=O)NCc3ccccn3)N(CC3CC3)[C@@H]21 (mixture of isomers)	·	·	-2	·	·	·	·
O=C(C1CCC1)N1CC2(C1)[C@@H](c1ccccc1)[C@@H](CO)N2Cc1ccc(Cl)cc1	·	·	1	·	·	·	·
Nc1cc(-c2nc3ncccc3o2)ccc1Cl	12	38*	2	-6	23	87*	71*
CCOc1cc(S(=O)(=O)NCc2ccccc2)c(OCC)cc1-n1cnnn1	-1	49*	1	0	-7	132*	111*
Cc1ccc(C2CC(c3cccs3)n3nc(N)nc3N2)cc1 (configuration not stated)	7	60*	·	-3	18	8	4
Cc1noc(C)c1S(=O)(=O)N(C)C[C@@H]1Oc2ccc(NC(=O)C3CCCCC3)cc2CC(=O)N([C@H](C)CO)C[C@@H]1C	·	·	-1	·	·	·	·
Cc1ccc(Oc2nc3ccccn3c(=O)c2/C=C(\C#N)C(=O)NC2CCS(=O)(=O)C2)cc1 (configuration not stated)	-1	11	0	-1	-2	·	·
CCn1nc2cc(C(=O)NCC34CC5CC(CC(C5)C3)C4)ccc2c1OC	20	28*	-2	10	11	14	-5	GDH-TPI DR=4*
Cc1ccc(-c2nn(-c3ccccc3)cc2/C=C/C(=O)O)o1	10	39*	1	6	16	-2	-3
CCCn1nc2cc(C(=O)NCc3ccc4c(c3)OCO4)ccc2c1OCC	8	62*	-2	-4	1	186*	167*
CCc1ccc2nc3nc(C)cc(C)c3c(N)c2c1	-12	34*	2	-23	-2	103*	77*
COc1cc(OC)cc(-c2nnc(Nc3nc4c(F)cccc4s3)o2)c1	-4	30*	·	-3	27	84*	76*
COc1ccc(-c2ccc3nnc(SCC(=O)NCC4CCCO4)n3n2)cc1 (configuration not stated)	6	34*	-1	-26	11	172*	120*
SMILES	Yp Topo-I inh	Mtb FBA inh	TcdB GH inh	PrPC surface inh	GDH-TPI counter-1	Mtb FBA inh conf	GDH-TPI counter-2	others
Cc1oc(-c2cccs2)nc1CSCC(=O)NC1CC1	-1	35*	·	-1	-6	-2	-6
O=C(Nc1nc2c(F)cccc2s1)C1CC1	5	-5	-2	-7	-6	·	·
C=CCn1c(SCC(=O)NC2CCS(=O)(=O)C2)nnc1-c1cc2c(s1)CCC(CC)C2 (configuration not stated)	6	3	·	-4	1	·	·
C[C@H]1CCCCO[C@@H](CN(C)C(=O)Nc2ccc(F)cc2)[C@@H](C)CN([C@@H](C)CO)C(=O)c2cc(NS(=O)(=O)c3ccc(Cl)cc3)ccc2O1	·	·	0	·	·	·	·
CCn1c(/C=N/n2cnnc2)nc2ccccc21	7	28*	1	2	47*	116*	83*
C[C@H]1CN([C@@H](C)CO)C(=O)c2cccc(NC(=O)C3CCOCC3)c2O[C@@H]1CN(C)S(=O)(=O)c1ccccc1	·	·	0	·	·	·	·
COC(=O)c1ccc(COc2ccc(C=O)cc2OC)o1	4	2	0	4	1	·	·
O=C(C[C@@H]1C[C@H]2c3cc(NS(=O)(=O)c4ccc(F)cc4)ccc3O[C@H]2[C@@H](CO)O1)N1CCOCC1	·	·	-2	·	·	·	·
C[C@@H]1CN([C@@H](C)CO)C(=O)Cc2cc(NS(=O)(=O)c3ccccc3)ccc2O[C@H]1CN(C)Cc1ccc(C(F)(F)F)cc1	·	·	-1	·	·	·	·
CCC(=O)N1CCN(CCN=CC2=C(O)CC(c3ccc(OC)cc3)CC2=O)CC1 (configuration not stated)	7	59*	1	-3	6	88*	82*
CCCCCCCNC(=O)COc1ccc2c(c1)C(=O)CC(C)(C)O2	29	43*	·	-1	2	56*	56*
CN(C)CC(=O)N[C@@H]1CC[C@@H](CCn2cc(C3CCCC3)nn2)O[C@H]1CO	·	·	-1	·	·	·	·
CCOC(=O)C1=C(C)NC2=C(C(=O)CCC2)C1c1cccnc1 (configuration not stated)	5	36*	·	-4	13	9	4
COc1ccc2oc(C(=O)OCC(=O)NCCc3ccc(S(N)(=O)=O)cc3)c(C)c2c1	-6	38*	1	2	8	+	184*
C(=N\Nc1ncnc2sc3c(c12)CCC3)/c1ccncc1	-4	-5	·	8	18	·	·
CCC(=O)N1CCc2cc(S(=O)(=O)N(C)c3ccc(OC)cc3OC)ccc21	0	2	0	5	-6	·	·
COc1ccc(-c2ccc3nnc(SCC(N)=O)n3n2)cc1	4	29*	1	-2	19	85*	60*
COc1ccc(-c2cn3cccnc3n2)cc1NC(=O)CC(C)C	9	20	·	-14	23	·	·
